Our source for the INHIBITION values is ChEMBL document CHEMBL4513216, “Probing the Open Global Health Chemical Diversity Library for Multistage-Active Starting Points for Next-Generation Antimalarials” (ACS Infect Dis, 2020).

Among all 69,000 compounds or so, about 8,600 (12%) showed an effect of 50% or more. The list comes from a sample in which strong results are over-represented; it also holds similar structures and randomly drawn compounds.

The test system of the assay is Plasmodium berghei. The assay can be described thus: Screen against P. berghei liver stage (PbLuc), transformed with Luciferase, at 10uM. The conditions noted are these: tested at 10 uM. It is filed as functional, HepG2.
Turning to `CN(Cc1cc(=O)c(O)co1)C1CCCN(c2ccccc2)C1` (stereo not given), the INHIBITION is on record as 7.93%. The value for `O=C(O)c1cc2c(nc1N1CCOCC1)CCN(C1CCOC1)CC2` (stereo not given) was -12.1%; that for `CC(CN1CCCC1=O)NC(=O)c1cc(=O)[nH]c2ccc(Cl)cc12` (stereo not given) was 35.4%; that for `FC(F)(F)COCCN1CCOC(Cn2cccn2)C1` (stereo not given) was 40%. As for `Cc1nn(C)c(Cl)c1C1CCCN1C(=O)c1cnccn1` (stereo not given), the INHIBITION is on record as 25.1%.

As for `CCCC(=O)NCCCn1ncc2c(C)cccc21`, the INHIBITION was found to be 2.69%.

As for `COCCN1CCO[C@H]2CN(C(=O)c3ccncc3F)C[C@H]21`, the INHIBITION is -52.3%. The figure for `Cc1nc(Nc2nnc(C)s2)cc(C2CCCN2C2CCCC2)n1` (stereo not given) is 28%.

`COCc1nc(CN(CC(N)=O)C(C)C)cs1`: the INHIBITION was found to be 42%. The figure for `Cc1ccc(C(=O)N2CCc3c(COCC4CC4)cncc3C2)o1` is 88.2%.

Take `Cn1cnc2c1CCN(Cc1csc(C3CCCCC3)n1)C2`: the INHIBITION is 33.3%.

`NC(=O)CN1CCC(Nc2ccnc3ccc(Cl)cc23)CC1`: the INHIBITION was found to be 15.1%. The value for `O=C(COC1CCCCC1)N1CCCC(n2ccnc2)C1` (stereo not given) was -29.8%; that for `Cc1cccc2nc(CNC(=O)N3CCC(OCC4CC4)CC3)cn12` was 51.2%; that for `Cc1cnn(CC2CCCN2C(=O)c2ccc(Cl)cc2F)c1` (stereo not given) was 3.73%.

As to `c1cnc(N2CCO[C@H]3[C@H](OCc4cccnc4)CC[C@@H]32)nc1`, the INHIBITION was 21.5%.

For the molecule `COCC(=O)N[C@@H]1CN(Cc2ccc3c(c2)OCCO3)C[C@H]1O`, the INHIBITION worked out at 52%. The figure for `COc1ccc(C(=O)NCc2ccco2)nn1` is 9.4%.

Regarding `Cc1ccc(-c2noc(CN3CCC(N4CCNC4=O)CC3)n2)cc1`, the INHIBITION came out at 86.8%. The value for `COc1cccc(OCC(=O)N2CCOc3ccncc32)c1` was -28.9%.

As to `Cc1cnc(NC(=O)c2csc(NC3CCCC3)n2)s1`, the INHIBITION turned out to be 89.6%. Regarding `COc1ccccc1C1CNC(=O)c2nc(-c3nccn3C)[nH]c2C1` (stereo not given), the INHIBITION is on record as 55.7%. The value for `CCOCc1nc(-c2cccc(OC)c2OC)n(C2CCN(C)CC2)n1` was 21.2%; that for `CN(CC(=O)Nc1ccncc1)CC1CCCN1c1cccnn1` (stereo not given) was 41.4%; that for `C[C@@H]1CN(C(=O)c2cccn2C)C[C@]12CCN(c1ccsc1)C2=O` was 8.93%. The figure for `N#CC1(C(=O)N2C[C@@H]3CC[C@H]2CN(Cc2ccncc2)C3)CCOCC1` is 26.5%. For the molecule `Cn1cc(C[C@H]2[C@H](O)CCN2Cc2ccncc2)cn1`, the INHIBITION is recorded as 46.2%.

Regarding `CCN(CC1CCOCC1)C(=O)C1CC(=O)N(Cc2cccnc2)C1` (stereo not given), the INHIBITION is recorded as 53.2%. On to `CCCSCC(=O)Nc1ncn(CC(=O)NCc2ccccc2)n1`, for which the INHIBITION came to 12.2%. As to `O=C(CN1CCCC1Cn1cncn1)NCCOc1cccc(F)c1` (stereo not given), the INHIBITION was found to be 20.1%. The figure for `COCc1nc(N(C)C)ncc1C(=O)Nc1ccc(Cl)cc1` is -18.8%; for `Cc1ccc(C(=O)NCCNCC2CNc3ccnn3C2)cc1` (stereo not given) it is 7.67%; for `Cc1cn(CC(=O)Nc2cc(C(C)(C)C)nn2C)cn1` it is 16.9%. The value for `COc1nc2cc(C)ccc2cc1CN(C)Cc1cc(C)[nH]n1` was 36.1%. With `COc1c(CNC2CCc3cc(C)ccc32)c(C)nn1C` (stereo not given), the INHIBITION came to 21.5%. The figure for `Cc1cc(C)n(CC2CCCN2C(=O)c2c[nH]c(=O)c(Cl)c2)n1` (stereo not given) is 21%; for `Cc1cn2c(n1)C(CNCc1ccc(C)s1)CCC2` (stereo not given) it is 51.1%; for `CCOc1ccccc1CCC(=O)Nc1c(C)nn(C)c1C` it is 22.6%. The figure for `CCn1ccnc1CN1CCN(C(C)C(=O)NCc2ccco2)CC1` (stereo not given) is 18.6%; for `O=C1Nc2ccccc2C12CCN(c1nccs1)CC2` it is -15.9%. The value for `Cc1ncc(CNC(=O)NCC(C)Oc2ccccc2F)s1` (stereo not given) was -47.3%; that for `Cn1cc(S(=O)(=O)N(Cc2ccc(F)cc2F)C2CC2)cc1C(N)=O` was 40.9%.

As for `CNC(=O)C1(C)CN(Cc2cn(C)c3ccc(F)cc23)CCO1` (stereo not given), the INHIBITION was 3.48%.

As for `O=C(NCc1ccccn1)[C@]12COC[C@H]1CN(Cc1ccccc1F)C2`, the INHIBITION worked out at -13.2%. The value for `O=C(CC1CCN(c2ncnc3cccc(F)c23)CC1)N1CCCC1` was -18.5%; that for `CCn1nc(C)c(CNC(=O)C2COc3ccccc3C2)c1C` (stereo not given) was 15.9%; that for `Cc1nnc(N2CCN(C(=O)NC3CC3)CC2)c(C(N)=O)c1C` was 56.5%. The value for `O=C1NC2(CCN(CC(=O)N3CCOCC3)CC2)Nc2ccccc21` was 3.5%; that for `CN(Cc1nnc(C2CC2)n1C)C1CCN(CCc2cccs2)C1` (stereo not given) was -39.9%. The value for `CC(c1cccnc1)N1CCN(CCO)CC1` (stereo not given) was 60%.

Regarding `Cc1ccc(C(=O)NCCN2CCOCC2)cc1N(C)S(C)(=O)=O`, the INHIBITION turned out to be 55.5%.

For `O=C(NC[C@]12COC[C@H]1CN(Cc1cccs1)C2)c1ccsc1`, the INHIBITION is reported as 20.5%.

Take `Cn1nnnc1SCC1COc2ccccc2O1` (stereo not given): the INHIBITION was determined as 35.2%. Take `CNC(=O)Cn1c(-c2ccco2)nn(-c2ccccc2OC)c1=O`: the INHIBITION turned out to be 59.5%. On to `CCC12CN3CC(CC)(CN(C1)C3c1[nH]c(=O)[nH]c(=O)c1C)C2=O` (stereo not given), for which the INHIBITION is recorded as 11.1%.
